Assay [1] can be described thus: small molecules captured by biotinylated probe aFSTL3 – biochemical, small-molecule microarray, fluorescence 635/667, stem cell growth factor project, primary screen (AID 1064).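 Also: measures binding of the biotinylated anti-FSTL3 antibody to printed compounds.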 Conditions: higher = more signal.
Assay [2] in a line: binders from COS7 lysate, DM2A8 probe, primary screen, torsin A project, cell lysate, small-molecule microarray, fluorescence 635/667 (AID 1065). The following applies: higher = more signal, COS7 lysate expressing mutant human TOR1A.
Assay [3] in a line: small molecules captured by biotinylated probe aFGF2 – biochemical, small-molecule microarray, fluorescence 635/667, stem cell growth factor project, primary screen (AID 1067).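 Also: measures binding of biotinylated aFGF2 protein to printed compounds on slides; z-score merges feature fluorescence and signal-to-noise across triplicate slides.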 Conditions: higher = more signal.
Assay [4] is described as follows: small molecules captured by biotinylated probe aFGF10 – biochemical, small-molecule microarray, fluorescence 635/667, stem cell growth factor project, primary screen (AID 1071).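 Also: score merges 667 nm spot intensity and signal to noise from triplicate slides.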 The following applies: higher = more signal.
The target of assay [5] is Neurogenic locus notch homolog protein 2 (Homo sapiens) (UniProt Q04721). In words: small molecules binding Notch2 protein – biochemical, small-molecule microarray, 635 nm fluorescence, stem cell growth factors, primary screen (AID 1073). The following applies: higher = more signal.
The target of assay [6] is Pro-neuregulin-1, membrane-bound isoform (Homo sapiens) (UniProt Q02297). In words: small molecules binding neuregulin-1 protein – biochemical, small-molecule microarray, fluorescence 635/667, psychiatric disease protein project, primary screen (AID 1075).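 Also: score combines 667 nm spot fluorescence with signal to noise.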 Conditions: NRG1 binding, 635 nm fluorescence, higher = more signal.
In assay [7] the test system is Neuregulin-1 EGF-like domain. In words: small molecules binding NRG1 EGF domain – biochemical, small-molecule microarray, 635 nm fluorescence, primary screen (AID 1081).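 Also: binding of the protein to compounds printed on small-molecule microarray slides.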 Conditions: higher = more signal.
Assay [8] in a line: FRG1 expression reporter modulators in myotubes – cell-based, C2C12 myotubes, firefly/Renilla luciferase, luminescence, FRG1 inhibition for FSHD, primary screen (AID 1084). The following applies: FRG1 promoter luciferase, higher = more signal, called active from +8 up or from −8 down.
Assay [9] is described as follows: small molecules captured by biotinylated probe aFST – biochemical, small-molecule microarray, fluorescence 635/667, stem cell growth factor project, primary screen (AID 1086).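 Also: score merges 667 nm fluorescence with signal-to-noise of each printed compound spot.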 The following applies: higher = more signal.
A short description of assay [10]: binders of probe aHhip on microarray, primary screen, stem cell growth factor project, biochemical, small-molecule microarray, fluorescence 635/667 (AID 1087).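 Also: score merges spot fluorescence at 667nm with spot signal to noise ratio.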 The following applies: higher = more signal.
The test system of assay [11] is PRMT1 (protein arginine N-methyltransferase 1). The assay is described as follows: small molecules binding arginine methyltransferase PRMT1 – biochemical, small-molecule microarray, 635 nm fluorescence, primary screen (AID 1088).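 Also: binding of Prmt1 protein to compounds spotted on small-molecule microarray slides.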 Conditions: higher = more signal.
A short description of assay [12]: growth effects on S. cerevisiae YJM789 – YJM789 clinical isolate, OD600, 24 h, basal, primary screen (AID 1089).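 Also: growth of clinical yeast isolate S. cerevisiae YJM 789 seeded 1000 cells per well; test concentration not given here.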 Conditions: higher = more signal, called active from +8 up or from −8 down.
The nature of assay [13]: S. pombe growth modifiers, basal conditions – strain 972, OD600, 24 h, no modulator, primary screen (AID 1090).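 Also: basal condition with compound alone and no growth modifier present; test concentration not given here.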 The following applies: S. pombe 972 growth, higher = more signal, called active from +8 up or from −8 down.
The nature of assay [14]: budding yeast growth modifiers under rapamycin – strain BY4716, OD600, 96 h, primary screen (AID 1091). Also: test concentration not given here. The following applies: S. cerevisiae BY4716 + rapamycin, higher = more signal, called active from +8 up or from −8 down.
Assay [15] concerns the target Torsin-1A-interacting protein 2 (Homo sapiens) (UniProt Q8NFQ8). The assay is described as follows: small molecules binding lysate-expressed LULL1 – cell lysate, human LULL1 lysate, 635/667 nm fluorescence, primary screen (AID 1092).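 Also: probe is lysate of COS7 cells overexpressing human LULL1; score merges per-feature 667 nm fluorescence with signal-to-noise.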 Conditions: small-molecule microarray, hLULL1 lysate binding, 635 nm fluorescence; higher = more signal.
A short description of assay [16]: optical density change of DRC41 E. coli – strain DRC41, OD650, 24 h, E. coli filamentation project, primary screen (AID 1093).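 Also: MC1000 strain lacking acrAB efflux and sulA so SOS filamentation is blocked; test concentration not given here.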 The following applies: E. coli DRC41 growth, higher = more signal, called active from +8 up or from −8 down.
The nature of assay [17]: probe aLefty2 binding to arrayed compounds – biochemical, biotinylated probe, 635/667 nm fluorescence, primary screen (AID 1094).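 Also: score merges spot fluorescence near 667 nm with spot signal-to-noise ratio.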 Conditions: small-molecule microarray, higher = more signal.
For assay [18], the system named is Noggin (protein binding on small-molecule microarray). The assay is described as follows: small molecules binding Noggin protein – biochemical, 635/667 nm fluorescence, primary screen (AID 1095).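 Also: score merges 667 nm feature fluorescence with signal to noise over triplicate slides.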 Conditions: 635 nm fluorescence, higher = more signal.
The target of assay [19] is Neurogenic locus notch homolog protein 3 (Homo sapiens) (UniProt Q9UM47). In words: small molecules binding NOTCH3 protein – biochemical, 635/667 nm fluorescence, primary screen (AID 1096). Conditions: small-molecule microarray, 635 nm fluorescence, higher = more signal.
A short description of assay [20]: probe aEGFR binding to arrayed compounds – biochemical, biotinylated probe, 635/667 nm fluorescence, primary screen (AID 1097).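 Also: probe is a biotinylated anti-EGFR antibody binding compounds printed on slides; score combines fluorescence near 667 nm and signal to noise of each spot.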 Conditions: small-molecule microarray, higher = more signal.

Data on five compounds can be found in PubChem BioAssay.

Molecules are shown by their SMILES. Calls of active or inactive are those of the source.

Neurogenic locus notch homolog protein 3 (Homo sapiens), sequence (Q9UM47 whole entry, looked up): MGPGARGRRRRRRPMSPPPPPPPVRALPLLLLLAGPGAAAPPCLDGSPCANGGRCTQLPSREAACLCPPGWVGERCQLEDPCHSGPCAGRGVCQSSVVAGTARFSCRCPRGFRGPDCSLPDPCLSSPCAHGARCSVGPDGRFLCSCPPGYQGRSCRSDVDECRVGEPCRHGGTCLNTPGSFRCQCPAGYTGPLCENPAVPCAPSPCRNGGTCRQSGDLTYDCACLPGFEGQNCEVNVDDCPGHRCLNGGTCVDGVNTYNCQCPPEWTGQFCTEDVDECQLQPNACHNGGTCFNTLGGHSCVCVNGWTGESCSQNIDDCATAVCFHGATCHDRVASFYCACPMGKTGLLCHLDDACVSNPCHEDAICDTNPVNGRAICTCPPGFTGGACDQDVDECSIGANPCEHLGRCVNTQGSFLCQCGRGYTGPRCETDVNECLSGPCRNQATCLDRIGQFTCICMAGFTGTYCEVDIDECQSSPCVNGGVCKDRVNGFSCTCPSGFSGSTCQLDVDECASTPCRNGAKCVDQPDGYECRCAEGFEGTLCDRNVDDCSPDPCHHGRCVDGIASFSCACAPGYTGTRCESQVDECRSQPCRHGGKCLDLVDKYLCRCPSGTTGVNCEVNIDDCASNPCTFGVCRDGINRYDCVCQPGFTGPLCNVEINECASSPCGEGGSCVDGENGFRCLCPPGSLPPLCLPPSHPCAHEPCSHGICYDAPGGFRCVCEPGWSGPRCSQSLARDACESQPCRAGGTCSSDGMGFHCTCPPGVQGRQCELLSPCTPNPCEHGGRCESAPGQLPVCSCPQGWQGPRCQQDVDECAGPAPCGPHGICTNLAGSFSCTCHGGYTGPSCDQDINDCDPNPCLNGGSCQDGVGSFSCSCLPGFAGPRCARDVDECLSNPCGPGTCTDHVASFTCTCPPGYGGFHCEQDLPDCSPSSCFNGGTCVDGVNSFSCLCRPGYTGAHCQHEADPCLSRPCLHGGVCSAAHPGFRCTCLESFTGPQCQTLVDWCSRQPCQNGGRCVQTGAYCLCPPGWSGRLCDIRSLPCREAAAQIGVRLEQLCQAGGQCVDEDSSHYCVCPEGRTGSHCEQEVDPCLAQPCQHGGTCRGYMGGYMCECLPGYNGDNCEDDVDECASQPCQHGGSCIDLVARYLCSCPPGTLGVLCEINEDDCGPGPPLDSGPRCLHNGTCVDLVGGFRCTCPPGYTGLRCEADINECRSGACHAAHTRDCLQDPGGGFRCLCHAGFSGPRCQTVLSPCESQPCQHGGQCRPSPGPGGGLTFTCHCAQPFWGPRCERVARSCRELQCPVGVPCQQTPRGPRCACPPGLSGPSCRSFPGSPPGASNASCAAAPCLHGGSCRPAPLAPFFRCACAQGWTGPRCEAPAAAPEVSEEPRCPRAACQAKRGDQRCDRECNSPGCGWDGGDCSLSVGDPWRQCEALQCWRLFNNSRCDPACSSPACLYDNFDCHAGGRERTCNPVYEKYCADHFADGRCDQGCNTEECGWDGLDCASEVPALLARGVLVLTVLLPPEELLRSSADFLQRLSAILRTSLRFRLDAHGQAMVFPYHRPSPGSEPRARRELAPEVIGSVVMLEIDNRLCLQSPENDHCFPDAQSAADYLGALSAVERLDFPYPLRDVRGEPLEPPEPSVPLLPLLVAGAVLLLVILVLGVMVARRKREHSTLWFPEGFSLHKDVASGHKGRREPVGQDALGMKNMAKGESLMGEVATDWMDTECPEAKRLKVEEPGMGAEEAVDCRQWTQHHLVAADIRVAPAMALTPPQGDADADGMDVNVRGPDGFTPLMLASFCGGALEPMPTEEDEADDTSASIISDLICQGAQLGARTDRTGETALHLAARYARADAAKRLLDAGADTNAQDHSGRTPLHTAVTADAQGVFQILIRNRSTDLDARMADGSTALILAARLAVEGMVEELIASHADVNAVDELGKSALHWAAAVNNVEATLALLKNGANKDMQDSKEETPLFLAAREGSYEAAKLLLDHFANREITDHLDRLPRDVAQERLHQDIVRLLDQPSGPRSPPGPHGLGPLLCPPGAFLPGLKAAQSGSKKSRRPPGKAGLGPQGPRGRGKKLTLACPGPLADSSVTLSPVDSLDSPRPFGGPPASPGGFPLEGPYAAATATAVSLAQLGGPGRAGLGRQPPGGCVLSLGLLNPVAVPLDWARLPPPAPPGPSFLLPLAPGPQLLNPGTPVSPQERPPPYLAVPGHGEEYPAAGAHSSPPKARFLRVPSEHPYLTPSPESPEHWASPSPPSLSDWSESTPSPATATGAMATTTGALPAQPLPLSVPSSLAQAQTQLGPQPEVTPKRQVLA
Neurogenic locus notch homolog protein 2 (Homo sapiens), sequence (Q04721 whole entry, looked up, canonical isoform): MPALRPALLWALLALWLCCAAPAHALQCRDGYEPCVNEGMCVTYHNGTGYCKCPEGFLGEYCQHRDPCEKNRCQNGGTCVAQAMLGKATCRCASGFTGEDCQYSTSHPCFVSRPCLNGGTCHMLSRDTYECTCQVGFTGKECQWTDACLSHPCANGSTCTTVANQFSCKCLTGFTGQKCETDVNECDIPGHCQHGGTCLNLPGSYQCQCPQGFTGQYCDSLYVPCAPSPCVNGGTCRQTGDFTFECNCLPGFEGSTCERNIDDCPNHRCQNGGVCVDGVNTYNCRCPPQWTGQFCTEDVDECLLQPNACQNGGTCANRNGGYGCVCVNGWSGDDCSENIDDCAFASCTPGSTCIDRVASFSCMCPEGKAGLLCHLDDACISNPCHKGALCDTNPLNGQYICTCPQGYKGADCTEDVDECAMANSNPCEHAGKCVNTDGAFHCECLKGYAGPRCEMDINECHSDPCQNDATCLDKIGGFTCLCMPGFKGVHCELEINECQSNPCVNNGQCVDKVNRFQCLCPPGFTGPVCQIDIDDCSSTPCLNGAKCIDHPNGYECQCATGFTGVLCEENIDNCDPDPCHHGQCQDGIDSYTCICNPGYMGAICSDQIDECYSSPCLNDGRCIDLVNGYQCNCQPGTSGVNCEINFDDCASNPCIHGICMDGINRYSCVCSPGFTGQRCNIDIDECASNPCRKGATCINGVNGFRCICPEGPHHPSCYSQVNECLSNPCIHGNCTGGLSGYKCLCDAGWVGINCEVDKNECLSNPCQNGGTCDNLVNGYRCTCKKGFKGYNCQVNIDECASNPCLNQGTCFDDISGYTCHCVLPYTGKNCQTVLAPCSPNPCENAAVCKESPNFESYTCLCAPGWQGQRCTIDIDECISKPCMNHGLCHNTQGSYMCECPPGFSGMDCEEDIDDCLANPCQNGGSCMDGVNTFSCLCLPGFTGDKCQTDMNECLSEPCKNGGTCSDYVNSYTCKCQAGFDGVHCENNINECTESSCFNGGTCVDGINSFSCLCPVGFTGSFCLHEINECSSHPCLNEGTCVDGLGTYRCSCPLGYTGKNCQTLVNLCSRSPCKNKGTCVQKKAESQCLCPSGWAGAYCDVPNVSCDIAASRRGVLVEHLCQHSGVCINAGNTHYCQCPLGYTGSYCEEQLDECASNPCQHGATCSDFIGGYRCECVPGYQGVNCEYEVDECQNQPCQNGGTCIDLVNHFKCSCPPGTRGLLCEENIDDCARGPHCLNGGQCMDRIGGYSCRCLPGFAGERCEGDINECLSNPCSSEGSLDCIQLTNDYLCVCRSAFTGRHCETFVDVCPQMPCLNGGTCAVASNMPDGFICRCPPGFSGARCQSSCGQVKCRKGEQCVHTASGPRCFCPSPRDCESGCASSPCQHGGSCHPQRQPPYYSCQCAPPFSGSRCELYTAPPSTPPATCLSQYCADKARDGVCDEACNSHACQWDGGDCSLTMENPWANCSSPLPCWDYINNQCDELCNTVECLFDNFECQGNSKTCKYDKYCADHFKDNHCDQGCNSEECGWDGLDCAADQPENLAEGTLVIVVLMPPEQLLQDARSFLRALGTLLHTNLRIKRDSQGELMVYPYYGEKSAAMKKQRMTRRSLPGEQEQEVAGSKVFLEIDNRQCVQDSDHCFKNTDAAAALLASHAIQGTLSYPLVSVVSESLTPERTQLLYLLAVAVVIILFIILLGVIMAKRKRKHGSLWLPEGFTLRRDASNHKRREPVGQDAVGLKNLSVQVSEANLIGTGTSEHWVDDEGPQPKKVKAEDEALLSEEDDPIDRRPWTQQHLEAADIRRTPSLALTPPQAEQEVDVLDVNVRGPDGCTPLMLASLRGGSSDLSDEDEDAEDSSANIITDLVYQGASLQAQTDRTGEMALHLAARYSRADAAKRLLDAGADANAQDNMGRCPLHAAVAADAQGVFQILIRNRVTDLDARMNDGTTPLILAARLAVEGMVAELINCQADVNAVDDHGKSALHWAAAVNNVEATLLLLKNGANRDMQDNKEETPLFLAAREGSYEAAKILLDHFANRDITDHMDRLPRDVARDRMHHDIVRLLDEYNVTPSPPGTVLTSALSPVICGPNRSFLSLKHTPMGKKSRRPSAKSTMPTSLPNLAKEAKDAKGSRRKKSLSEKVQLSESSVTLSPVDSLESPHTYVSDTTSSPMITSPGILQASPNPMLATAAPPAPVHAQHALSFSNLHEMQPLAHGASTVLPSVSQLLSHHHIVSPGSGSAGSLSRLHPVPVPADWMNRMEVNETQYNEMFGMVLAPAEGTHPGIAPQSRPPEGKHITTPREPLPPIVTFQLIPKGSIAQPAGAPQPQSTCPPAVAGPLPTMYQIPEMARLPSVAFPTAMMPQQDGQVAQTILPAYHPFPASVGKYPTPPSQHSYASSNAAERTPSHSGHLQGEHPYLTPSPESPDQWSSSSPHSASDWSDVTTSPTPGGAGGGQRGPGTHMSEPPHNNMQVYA

As to `C=C(C)C1CN([C@H](CO)c2ccccc2)C(=O)/C1=C\c1ccccc1` (stereo not given in full), the composite z-score was -0.511 in assay [1]; 0.188 in assay [2]; -0.111 in assay [3]; 0.305 in assay [4]; -0.0443 in assay [5]; 0.049 in assay [6]. In addition, the composite z-score is 0.465 in assay [7]; 0.173 in assay [9]; -0.174 in [10]; 0.464 in assay [11]; -0.302 in assay [15]; -0.0931 in [17]. The composite z-score is 0.467 in assay [18], 0.0584 in [19] and -0.167 in assay [20]. The z-score in assay [8] is -1.39 (inactive); in assay [12] it was -0.334 (inactive); in assay [13], -3.2 (inactive); in [14], -0.481 (inactive); in assay [16], 1.82 (inactive).

With `CCCCCCCCCCC(O)C1C=CC2C(=O)N(C)C(=O)C2N1Nc1ccccc1` (stereo not given), the composite z-score in [1] is 0.889; in assay [2] it was 0.149; in [3], -0.229; in [4], -1.07; in assay [5], -0.932; in assay [6], 0.0962. Besides, the composite z-score in assay [7] is -0.101; in [9], -0.191; in assay [10] it was -0.469; in assay [11] it was -1.19; in [15] it was 0.8; in assay [17], -0.405. Also, the composite z-score was -0.387 in assay [18], -1.4 in assay [19] and -0.247 in assay [20]. In addition, the z-score is 0.767 (inactive) in [8]; 0.875 (inactive) in assay [12]; -1.53 (inactive) in [13]; 0.882 (inactive) in assay [14]; -1.87 (inactive) in assay [16].

Regarding `Cc1ccc(S(=O)(=O)N2[C@@H](c3ccccc3)C(C(=O)O)=C[C@H]2C(C)(C)C)cc1`, the composite z-score is -0.316 in [1]; 1.81 in assay [2]; 0.0103 in [3]; 0.611 in assay [4]; 1.45 in assay [5]; 1.37 in assay [6]. Besides, the composite z-score in assay [7] was 1.23; in [9], 0.736; in assay [10], -0.156; in assay [11], 1.55; in [15], 2.88; in [17], 0.152. Also, the figures for the composite z-score in [18], in assay [19] and in assay [20] were 0.126, 1.08 and 0.131, respectively. For the same compound, the z-score in assay [8] was -1.84 (inactive); in [12], -0.601 (inactive); in assay [13], -0.273 (inactive); in assay [14], -0.802 (inactive); in assay [16], -0.231 (inactive).

Turning to `COC(=O)[C@H]1N=C(c2ccc(OCCCO)cc2)O[C@H]1c1ccccc1N=[N+]=[N-]`, the composite z-score was found to be 1.6 in [1]; 0.707 in assay [2]; 0.184 in assay [3]; 0.48 in assay [4]; 1.01 in assay [5]; 0.544 in assay [6]. The composite z-score in assay [7] was 1.21; in assay [9], 1.04; in assay [10], -0.0994; in [11] it was 1.08; in [15], 2.73; in assay [17], 0.588. Besides, the composite z-score is 0.0025 in assay [18], -0.0392 in assay [19] and 0.131 in assay [20]. The z-score in assay [8] was 4.9 (inactive); in assay [12], -0.651 (inactive); in assay [13], -4.13 (inactive); in assay [14], -1.09 (inactive); in assay [16], 0.112 (inactive).

For the compound `CC(C)(C)OC(=O)CC[C@@]1(C(N)=O)N=C(c2ccc(OCCCO)cc2)O[C@@H]1c1ccccc1CN=[N+]=[N-]`, the composite z-score in assay [1] amounted to 0.389; in [2] it was 0.87; in [3] it was 0.153; in assay [4], 0.712; in assay [5] it was 1.57; in [6], 1.28. Besides, the composite z-score is 1.44 in assay [7]; 1.47 in assay [9]; 0.452 in assay [10]; -0.319 in assay [11]; 2.86 in assay [15]; 0.669 in [17]. Further, the composite z-score in assay [18] was determined as 0.324; in assay [19], 0.851; in [20], 0.756. Moreover, the z-score is 4.09 (inactive) in [8]; 0.689 (inactive) in assay [12]; -0.477 (inactive) in assay [13]; -0.132 (inactive) in [14]; 0.035 (inactive) in [16].
